Source: PubChem BioAssay AID1159580 (chemical genetic matrix, 2015)
Screen size: about 5,500 compounds; about 2,000 (36%) were called active. Another 18% or so got no clear call; they are omitted. Cut-off read from the data, not from the text of the source: active = normalized growth mostly below about 0.91 (no sharp cut-off); inconclusive = no clear call, values can overlap the other calls; inactive = mostly above about 0.92. The list shows a part of the results.

Assay: chemical genetic growth profiling, strain panel (AID 1159580);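 note: tested at 20 µM; growth read once vehicle control cultures reached saturation at 30 °C; 1 = growth at the plate median or of vehicle wells; lower values mean less growth of the strain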
Conditions: growth OD
[1] = S. cerevisiae deletion strains, locus YAL013W, strain DEP1, hits give low values
[2] = S. cerevisiae deletion strains, locus YBR229C, strain ROT2, hits give low values
[3] = S. cerevisiae deletion strains, locus YCL061C, strain MRC1, hits give low values
[4] = S. cerevisiae deletion strains, locus YDL101C, strain DUN1, hits give low values
[5] = S. cerevisiae deletion strains, locus YDR150W, strain NUM1, hits give low values
[6] = S. cerevisiae deletion strains, locus YEL061C, strain CIN8, hits give low values
[7] = S. cerevisiae deletion strains, locus YGR078C, strain PAC10, hits give low values
[8] = S. cerevisiae deletion strains, locus YGR229C, strain SMI1, hits give low values
[9] = S. cerevisiae deletion strains, locus YHR030C, strain SLT2, hits give low values
[10] = S. cerevisiae deletion strains, locus YHR087W, strain rtc3, hits give low values
[11] = S. cerevisiae deletion strains, locus YJR043C, strain POL32, hits give low values
[12] = S. cerevisiae deletion strains, locus YJR075W, strain HOC1, hits give low values
[13] = S. cerevisiae deletion strains, locus YLR039C, strain RIC1, hits give low values
[14] = S. cerevisiae deletion strains, locus YLR058C, strain SHM2 (second series), hits give low values
[15] = S. cerevisiae deletion strains, locus YLR085C, strain ARP6, hits give low values
[16] = S. cerevisiae deletion strains, locus YLR262C, strain YPT6, hits give low values
[17] = S. cerevisiae deletion strains, locus YML094W, strain GIM5, hits give low values
[18] = S. cerevisiae deletion strains, locus YMR219W, strain ESC1, hits give low values
[19] = S. cerevisiae deletion strains, locus YMR263W, strain SAP30, hits give low values
[20] = S. cerevisiae deletion strains, locus YMR307W, strain GAS1, hits give low values
[21] = S. cerevisiae deletion strains, locus YNL153C, strain GIM3, hits give low values
[22] = S. cerevisiae deletion strains, locus YNL298W, strain CLA4 (second series), hits give low values
[23] = S. cerevisiae deletion strains, locus YNL322C, strain KRE1, hits give low values
[24] = S. cerevisiae deletion strains, locus YNR030W, strain Alg12, hits give low values
[25] = S. cerevisiae deletion strains, locus YPL055C, strain LGE1, hits give low values
[26] = S. cerevisiae deletion strains, locus YPL241C, strain CIN2, hits give low values
[27] = S. cerevisiae deletion strains, locus YPR135W, strain CTF4, hits give low values

Measured: normalized growth

COC(=O)c1ccc(S(=O)(=O)N2CCC(C(N)=O)CC2)n1C
inactive: [1] 0.97 | [2] 1 | [3] 0.99 | [4] 0.97 | S. cerevisiae deletion strains, locus YDL134C, strain PPH21, hits give low values 1.03 | [5] 0.881 | [6] 1.02 | [7] 0.989 | [8] 1 | [9] 1.05 | [10] 0.993 | [11] 0.983 | [12] 0.988 | S. cerevisiae deletion strains, locus YKL190W, strain CNB1, hits give low values 1.02 | [13] 1.01 | [14] 0.991 | [15] 1.06 | [16] 1.03 | [17] 0.999 | [18] 0.99 | [19] 0.981 | [20] 1.05 | [21] 1.01 | [22] 1.06 | [23] 1 | [24] 1.04 | [25] 0.852 | [26] 1.02 | [27] 1

CCOC(=O)/C(C#N)=C(\Nc1ccc(C(=O)OCC)cc1)SC
active: [9] 0.815 | S. cerevisiae deletion strains, locus YLR113W, strain HOG1, hits give low values 0.706 | S. cerevisiae deletion strains, locus YPL256C, strain CLN2, hits give low values 0.751
inactive: S. cerevisiae deletion strains, locus YAR019C, strain CDC15, hits give low values 0.982 | S. cerevisiae deletion strains, locus YBL105C, strain PKC1, hits give low values 0.977 | S. cerevisiae deletion strains, locus YBR135W, strain CKS1, hits give low values 0.98 | S. cerevisiae deletion strains, locus YBR136W, strain MEC1, hits give low values 0.974 | S. cerevisiae deletion strains, locus YBR160W, strain CDC28, hits give low values 0.98 | S. cerevisiae deletion strains, locus YDL017W, strain CDC7, hits give low values 0.978 | S. cerevisiae deletion strains, locus YDL028C, strain MPS1, hits give low values 0.984 | [4] 0.977 | S. cerevisiae deletion strains, locus YDL108W, strain KIN28, hits give low values 0.972 | S. cerevisiae deletion strains, locus YDL132W, strain cdc53, hits give low values 0.981 | S. cerevisiae deletion strains, locus YDL214C, strain PRR2, hits give low values 0.929 | S. cerevisiae deletion strains, locus YDR052C, strain DBF4, hits give low values 0.983 | S. cerevisiae deletion strains, locus YDR054C, strain cdc34, hits give low values 0.984 | S. cerevisiae deletion strains, locus YDR226W, strain ADK1, hits give low values 0.979 | S. cerevisiae deletion strains, locus YDR477W, strain SNF1, hits give low values 0.954 | S. cerevisiae deletion strains, locus YER123W, strain YCK3, hits give low values 0.91 | S. cerevisiae deletion strains, locus YER133W, strain GLC7, hits give low values 0.945 | S. cerevisiae deletion strains, locus YFL009W, strain cdc4, hits give low values 0.978 | S. cerevisiae deletion strains, locus YFL029C, strain CAK1, hits give low values 0.982 | S. cerevisiae deletion strains, locus YFR003C, strain YPI1, hits give low values 0.977 | S. cerevisiae deletion strains, locus YFR019W, strain FAB1, hits give low values 0.968 | S. cerevisiae deletion strains, locus YFR028C, strain CDC14, hits give low values 0.979 | S. cerevisiae deletion strains, locus YGR040W, strain KSS1, hits give low values 0.946 | S. cerevisiae deletion strains, locus YGR052W, strain FMP48, hits give low values 0.959 | S. cerevisiae deletion strains, locus YGR092W, strain DBF2, hits give low values 0.947 | S. cerevisiae deletion strains, locus YHR079C, strain IRE1, hits give low values 0.841 | S. cerevisiae deletion strains, locus YHR082C, strain KSP1, hits give low values 0.998 | S. cerevisiae deletion strains, locus YHR205W, strain SCH9, hits give low values 0.872 | S. cerevisiae deletion strains, locus YIL147C, strain SLN1, hits give low values 0.98 | S. cerevisiae deletion strains, locus YJL095W, strain BCK1, hits give low values 0.934 | S. cerevisiae deletion strains, locus YJL128C, strain PBS2, hits give low values 0.913 | S. cerevisiae deletion strains, locus YJL157C, strain FAR1, hits give low values 0.945 | S. cerevisiae deletion strains, locus YJR016C, strain ILV3, hits give low values 0.99 | S. cerevisiae deletion strains, locus YJR066W, strain TOR1 (second series), hits give low values 0.941 | S. cerevisiae deletion strains, locus YJR066W, strain TOR1, hits give low values 0.985 | S. cerevisiae deletion strains, locus YKL048C, strain ELM1, hits give low values 0.921 | S. cerevisiae deletion strains, locus YKL067W, strain YNK1, hits give low values 0.928 | S. cerevisiae deletion strains, locus YKL101W, strain HSL1, hits give low values 0.908 | S. cerevisiae deletion strains, locus YKL193C, strain SDS22, hits give low values 0.984 | S. cerevisiae deletion strains, locus YKL203C, strain TOR2, hits give low values 0.977 | S. cerevisiae deletion strains, locus YLR133W, strain CKI1, hits give low values 0.953 | S. cerevisiae deletion strains, locus YLR403W, strain SFP1, hits give low values 0.954 | S. cerevisiae deletion strains, locus YML070W, strain DAK1, hits give low values 0.909 | S. cerevisiae deletion strains, locus YMR001C, strain CDC5, hits give low values 0.981 | S. cerevisiae deletion strains, locus YMR205C, strain PFK2 (second series), hits give low values 0.949 | S. cerevisiae deletion strains, locus YMR277W, strain FCP1, hits give low values 0.983 | S. cerevisiae deletion strains, locus YNL006W, strain LST8, hits give low values 0.98 | S. cerevisiae deletion strains, locus YNL020C, strain ARK1, hits give low values 0.944 | S. cerevisiae deletion strains, locus YNL161W, strain CBK1, hits give low values 0.978 | S. cerevisiae deletion strains, locus YNL183C, strain NPR1, hits give low values 0.948 | S. cerevisiae deletion strains, locus YNL207W, strain RIO2, hits give low values 0.975 | S. cerevisiae deletion strains, locus YNL222W, strain SSU72, hits give low values 0.982 | S. cerevisiae deletion strains, locus YNL307C, strain MCK1 (second series), hits give low values 0.931 | S. cerevisiae deletion strains, locus YOL078W, strain AVO1, hits give low values 0.994 | S. cerevisiae deletion strains, locus YOL136C, strain PFK27, hits give low values 0.912 | S. cerevisiae deletion strains, locus YOR061W, strain CKA2, hits give low values 0.949 | S. cerevisiae deletion strains, locus YOR119C, strain RIO1, hits give low values 1.02 | S. cerevisiae deletion strains, locus YOR231W, strain MKK1, hits give low values 0.864 | S. cerevisiae deletion strains, locus YOR329C, strain SCD5, hits give low values 0.98 | S. cerevisiae deletion strains, locus YPL031C, strain PHO85, hits give low values 0.957 | S. cerevisiae deletion strains, locus YPL153C, strain RAD53, hits give low values 0.954 | S. cerevisiae deletion strains, locus YPL204W, strain HRR25, hits give low values 0.948 | S. cerevisiae deletion strains, locus YPL209C, strain IPL1, hits give low values 0.982 | S. cerevisiae deletion strains, locus YPR025C, strain CCL1, hits give low values 0.979 | S. cerevisiae deletion strains, locus YPR106W, strain ISR1, hits give low values 0.978 | S. cerevisiae deletion strains, locus YPR111W, strain DBF20, hits give low values 0.947 | S. cerevisiae deletion strains, strain NNK1, hits give low values 0.959 | S. cerevisiae deletion strains, strain TSCII, hits give low values 0.984

CCOC(=O)c1ccc(NC(N)=S)cc1
inactive: [1] 1.01 | [2] 1.01 | [3] 0.994 | [4] 0.994 | [5] 0.941 | [6] 0.998 | [7] 0.993 | [8] 1 | [9] 1.03 | [10] 0.992 | [11] 0.997 | [12] 0.956 | [13] 1.01 | [14] 0.998 | [15] 0.974 | [16] 1.05 | [17] 0.966 | [18] 0.998 | [19] 0.935 | [20] 0.935 | [21] 0.979 | [22] 1 | [23] 1.01 | [24] 1 | [25] 0.949 | [26] 0.986 | [27] 0.968 | S. cerevisiae strains, strain wild type, hits give low values 1.01
